# Bioassay records deposited in PubChem by National Center for Advancing Translational Sciences (NCATS).
# Cruzain inh Det: blocks cruzain activity in presence of Triton detergent; Potency, µM, inactives show max response, negative = inhibition, usual class: inhibitors; purified cruzain, Z-FR-AMC fluorescence, 0.01% Triton; 0.43% of 200,000 active; P25779;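 note: plate controls were neutral wells for no effect and buffer without enzyme for full effect; nearly all actives have a fitted effect of over 40% in size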
# Target sequence (P25779 123-467 limits assumed): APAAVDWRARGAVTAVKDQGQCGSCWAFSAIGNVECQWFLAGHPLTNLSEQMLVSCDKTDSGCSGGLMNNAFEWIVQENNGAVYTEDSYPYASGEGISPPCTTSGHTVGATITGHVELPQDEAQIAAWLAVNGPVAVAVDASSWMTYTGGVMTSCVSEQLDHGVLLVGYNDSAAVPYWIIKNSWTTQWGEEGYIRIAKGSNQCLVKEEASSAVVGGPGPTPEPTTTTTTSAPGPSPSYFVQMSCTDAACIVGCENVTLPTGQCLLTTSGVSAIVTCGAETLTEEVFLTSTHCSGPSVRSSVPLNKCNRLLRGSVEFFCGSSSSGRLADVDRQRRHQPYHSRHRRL
#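 Purified cruzain (1.5 nM final) was preincubated with compounds for 15 min at room temperature in 100 mM sodium acetate pH 5.5, 5 mM DTT, 0.01% Triton X-100. Reaction started with 2 uM Z-FR-AMC; AMC fluorescence change over 60 s gave activity.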
# Cruzain noTriton: blocks cruzain activity in detergent-free assay; P25779; purified cruzain, Z-FR-AMC fluorescence, no detergent; Potency, µM, inactives show max response, negative = inhibition, actives largely listed as inhibitors; 2.3% of 200,000 active;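 note: plate controls were enzyme without inhibitor for no effect and buffer without enzyme for full effect; nearly all actives have a fitted effect of over 40% in size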
#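 Detergent-free condition (0.00005% Triton X-100) in acetate buffer pH 5.5 with DTT. 1.5 nM enzyme and compound were pre-mixed 15 min, then 2 uM Z-FR-AMC substrate added; reaction progress from fluorescence change between first and third reads (60 s).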
# Starred values were filed as active, the others as inactive; ? = inconclusive. In the library only some 2.5% were active in any assay of this set; here they are far more common. Calls come from the whole dose curve; as a rule, active = well fitted curve in the direction sought with a large enough effect; inconclusive = small, poorly fitted or top-dose-only effect, or another doubt; inactive = no such curve, though single readings can be large; an effect the other way counts as inactive or inconclusive. Potency is the fitted concentration of half-maximal effect.
SMILES,Cruzain inh Det,Cruzain noTriton
CC(=O)Nc1nnc(SCc2ccccc2F)s1,2%,6%
N#Cc1c2c(c(-c3ccco3)[nH]c1=O)CCCC2,-7%,-18%
N=C1S/C(=C\c2ccccc2)C(=O)N1c1ccc(F)cc1,3%,25µM*
CCOCCO,5%,4%
CCc1ccc(NC(=O)C(=O)NCCc2sc(-c3ccc(OC)c(OC)c3)nc2C)cc1,0%,-6%
Cc1ccc(C)n1N1C(=O)/C(=C\c2ccc(Cl)cc2)SC1=S,-6%,?
O=C(CCC1CCCC1)Nc1nnc(-c2ccc3c(c2)OCO3)s1,0%,10µM*
CCOC(=O)CSc1nc(N(C)C)nc(N(C)C#N)n1,16µM*,20µM*
Cc1cc(C(=O)N[C@@H](c2ccccc2)[C@]2(C)C[C@H]2[C@@H](C)C(=O)Nc2ccc3ccccc3c2)n(C)n1,1%,0%
N=C1S/C(=C\c2ccccc2F)C(=O)N1c1ccc(F)cc1,-3%,?
COc1ccc(-c2cc(=O)oc3cc4occ(C)c4cc23)cc1,-2%,-17%
CNC(=S)N/N=C/c1cn(Cc2c(F)cccc2Cl)c2ccccc12,-6%,32µM*
CCc1ccccc1NC(=O)CCNS(=O)(=O)c1ccc2c(c1)CCCC(=O)N2,-1%,-8%
CCn1c(C)cc(/C=C2\NC(=O)N(CC(=O)Nc3cccc(C)c3)C2=O)c1C,1%,?
COC(=O)COc1ccc(S(=O)(=O)N2CCc3ccccc3C2)cc1C,-3%,8%
Cc1ccc(-n2nnnc2SCc2nc3sc(C)c(C)c3c(=O)[nH]2)cc1,-1%,?
CC(=O)N1CCC2(CCN(Cc3cc(C(F)(F)F)cc(C(F)(F)F)c3)CC2)CC1,4%,-5%
CSc1cc(-c2ccccc2)n(Cc2c(Cl)cccc2Cl)c(=O)c1C#N,0%,10µM*
O=C(COC(=O)c1c2c(nc3ccccc13)/C(=C\c1cccs1)CCC2)Nc1ccccc1,0%,10µM*
COc1ccc(OC)c(CNC(=O)c2ccc3c(c2)c(C)c(C)n3C)c1,-2%,?
Cc1ccc2ncnc(NCCCN3CCOCC3)c2c1,-1%,8%
COc1ccc(C)cc1NS(=O)(=O)c1cc(Br)cc2c1N(C(C)=O)C(C)C2 (centres undefined),-3%,15%
COc1cc(Nc2nc(SCc3ccccc3Cl)nc3ccccc23)cc(OC)c1,1%,16µM*
O=C1[C@@H]2Cc3c([nH]c4ccccc34)[C@@H](c3ccccc3)N2C(=O)[C@@H]2Cc3c([nH]c4ccccc34)[C@@H](c3ccccc3)N12,6%,10µM*
Cc1cccc(CNC(=O)C2CCN(c3nnc(-n4c(C)ccc4C)s3)CC2)c1,-1%,-6%
SMILES,Cruzain inh Det,Cruzain noTriton
Cc1ccc(CNC(=O)CN(c2ccc(Cl)cc2Cl)S(=O)(=O)c2ccccc2)cc1,-7%,10%
COc1ccc(C(=O)NC(=S)N2CCCCC2)cc1[N+](=O)[O-],0%,-5%
COc1ccccc1[C@@H]1C(c2cccc(Cl)c2)=NN(c2ccc(Br)cc2)[C@H]1C(=O)N1CCOC1=O,0%,8.9µM*
CC1CCN(C(=O)Cn2cc(SCC(=O)Nc3ccccc3C(F)(F)F)c3ccccc32)CC1,-5%,-2%
Cc1cccc(C)c1NC(=O)CS(=O)(=O)c1nc(-c2ccc(Cl)cc2)cn1-c1ccccc1,?,-4%
O=C(Nc1cccc2ccccc12)c1nn(C23CC4CC(CC(C4)C2)C3)cc1Br,3%,10µM*
CC1=CC(C)(C)n2c(O)c(N=NC(N)=S)c3cccc1c32,-21%,-4%
O=c1oc2ccccc2cc1-c1csc(NN=C2CCCCC2)n1,-26%,20µM*
Cc1ccc(Cl)cc1N1CCN(C(=O)CCCCCn2c(=O)[nH]c3ccccc3c2=O)CC1,-4%,21%
Cc1ccc(C(=O)N2CCc3cc(CNS(=O)(=O)c4ccc(Cl)s4)ccc32)cc1,-2%,?
N#C/C(=C\N1CCN(Cc2ccc3c(c2)OCO3)CC1)c1nc2ccccc2s1,-4%,32µM*
Cc1sc2nc(CSc3cccc(C(F)(F)F)c3)[nH]c(=O)c2c1C,-3%,25µM*
CCOC(=O)c1cc(-c2ccccc2)n(-c2cccc(C(=O)Nc3cccc(SC)c3)c2)c1C,1%,10µM*
C/C1=C2N=C(/C=C3N=C(/C(C)=C4\[N-]C(C)(C5N=C1C(C)(CCC(=O)NCC(C)OP(=O)([O-])O[C@H]1C(O)C(n6cnc7cc(C)c(C)cc76)O[C@@H]1CO)C5CC(N)=O)C(C)(CC(N)=O)C4CCC(N)=O)C(C)(CC(N)=O)C\3CCC(N)=O)C(C)(C)C/2CCC(N)=O.[CH2-]C1OC(n2cnc3c(N)ncnc32)C(O)C1O.[Co] (some centres undefined),10µM*,13µM*
O=C(Cn1c(=O)oc2cc(S(=O)(=O)N3CCCC3)ccc21)NC1CCCc2ccccc21 (centres undefined),-11%,25µM*
Cc1cccc(NC(=O)Cn2cc(S(=O)(=O)c3ccc(F)cc3)c(=O)c3cc4c(cc32)OCO4)c1,-3%,?
CCc1cccc(C)c1NC(=O)C(CC)Sc1nc2ccncc2[nH]1 (centres undefined),-5%,0%
O=S(=O)(NCCO)c1cc[c]([Sb])cc1,1%,-7%
O=C(Nc1ccccc1)N1CC2(CCN(C(=O)c3cccc(F)c3)CC2)C1,2%,-3%
N#CC1=C(N)N(c2ccc(Cl)cc2)C2=C(C(=O)CCC2)C1c1cc(CN2CCOCC2)cs1 (centres undefined),2%,14%
CC(/C=N/NC(=O)c1cc(-c2cccnc2)nc2c1c(C)nn2-c1ccccc1)=C\c1ccccc1,-4%,13µM*
Cc1cc(=O)[nH]c2nnc(SCC(=O)Nc3ccc(F)cc3F)n12,-1%,15%
COc1ccc(C2C(C#N)=C(N)N(c3cccnc3)C3=C2C(=O)CCC3)cc1Cn1cc([N+](=O)[O-])cn1 (centres undefined),-3%,-12%
O=C(CC1N=C2c3ccccc3N=C(SCc3cccc(Cl)c3)N2C1=O)NC1CCCCC1 (centres undefined),0%,-1%
O=C1C2=C(Nc3ccccc3SC2c2ccc(C(F)(F)F)cc2)c2ccccc21 (centres undefined),-3%,20µM*
SMILES,Cruzain inh Det,Cruzain noTriton
COc1ccccc1/C=C/C(=O)c1ccc(Cl)cc1,-1%,11%
O=C(c1ccc(Cl)cc1)N1CCCCC1CCN1CCOCC1 (centres undefined),0%,-20%
CCOc1ccc2c(c1)c(=O)c(C(=O)c1ccccc1)cn2Cc1ccccc1F,1%,-9%
Cc1cccc(NC(=O)CSc2nc(C)c(CC(=O)c3ccc(Br)cc3)c(C)c2C#N)c1C,3%,13µM*
Cc1ccc(N2C(=O)C3C(C2=O)C(C(=O)c2ccc(Cl)cc2)N2CCCC32)cc1 (centres undefined),-12%,-4%
COc1ccc(OCC(=O)Nc2nc3ccccc3[nH]2)cc1,2%,-9%
COc1nc(Oc2ccc(C(=O)O)cc2)nc(Oc2ccc(C(=O)O)cc2)n1,5%,-7%
CCCCCn1c(N)c(C(=O)NCc2cccs2)c2nc3ccccc3nc21,0%,4%
O=C1CN(C(=O)CSc2nnc(-c3ccccc3)n2Cc2ccc3c(c2)OCO3)c2ccccc2N1,28µM*,13µM*
CN1CCN(c2ncc3nc(-c4cc(F)cc(F)c4)c(=O)n(C)c3n2)CC1,-7%,24%
CC(=O)Oc1oc(-c2ccccc2)nc1C=Nc1ccccc1,25µM*,25µM*
COc1cc(NC(=O)c2cccs2)c(C(=O)OCC(=O)NC(=O)NC(C)(C)C)cc1OC,-14%,?
CC(C)n1cc(/C=C2/NC(=O)N(c3cccc(Cl)c3)C2=O)c2ccccc21,0%,16µM*
